Screens as filed in PubChem BioAssay.
TDP1 cell noCPT – qHTS for Inhibitors of human tyrosyl-DNA phosphodiesterase 1 (TDP1): qHTS in cells in absence of CPT; AID 686978, 2013; DT40 Tdp1-/- hTDP1 cells, no CPT, ATP luminescence, 48 h; Potency, µM (doses to about 46.2 µM), for the others: top-dose activity change, negative = growth inhibition, hits mostly inhibitors; 15% of 420,000 active; further: potency means the concentration at half of the fitted maximal effect; nearly all actives have a fitted effect of over 55% in size
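Seeded 400 DT40-hTDP1 cells/well (vehicle DMSO, no 20 nM CPT); pinned compounds; ≥48 hr at 37 °C; CellTiter-Glo luminescence as viability measure.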
HT1080 IDH1KD tx – toxicity to HT-1080 IDH1 knockdown cells (counter line); HT-1080 IDH1 knockdown viability, ATP luminescence, 48 h; Potency, µM (highest dose often 46.1 µM), for the others: at the highest dose activity, negative = toxicity, hits mostly cytotoxic; 2% of 360,000 active; AID 686971;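 further: potency means the concentration at half of the fitted maximal effect; 0% = DMSO wells and -100% = cell-free medium wells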
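Assay cells: HT-1080 with IDH1 knockdown, 750 per well, RPMI/5% FBS. Exposure: 48 h at 37 °C following 2 h pre-incubation. Read: CellTiter-Glo luminescence; fitted concentration-response, curve class assigned.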
IL1B secr inh – inhibitors of inflammasome signaling (IL-1 beta secretion); THP-1 LPS/ATP IL-1B secretion, AlphaLISA, 16 h; stronger effect = lower value; activity change, % at 57.5 µM; 4.7% of 360,000 active; AID 743279; in the data active means activity change below about -50%; inconclusive means mostly about -30% to -49%
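THP-1 cells pretreated 1 hr with compounds (up to 57.5 uM final), then stimulated with LPS (250 ng/mL final) plus ATP (1.25 mM final); secreted IL-1B measured by AlphaLISA after 16 hr, decreased signal indicating inhibition.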
HT1080NT lethal – kills 2HG-producing HT-1080-NT fibrosarcoma cells; 1.6% of 360,000 active; AID 686970; HT-1080-NT fibrosarcoma viability, CellTiter-Glo ATP luminescence, 48 h; Potency, µM (series often up to 46.1 µM), without a hit: top-dose activity, negative = less viability, usual class: cytotoxic;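 further: NT is the 2HG producing partner of a matched IDH1 knockdown line; potency means the concentration at half of the fitted maximal effect; 0% = DMSO-treated cells and -100% = media-only wells without cells; nearly all actives have a fitted effect of over 55% in size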
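Luminescent CellTiter-Glo readout after 48 hours of compound exposure at 37 degrees C defined viability of HT-1080-NT cells. Activity was normalized to DMSO wells and cell-free media wells; concentration-response curves were fitted and assigned curve classes.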
DT40 TDP1 CPT – DT40-hTDP1 cell growth loss with CPT. chicken DT40 Tdp1-/-;hTDP1 cells + 20 nM CPT, ATP luminescence, 48 h. Potency, µM (titrated, usually from 46.2 µM), for the others: at the highest dose activity change, negative = growth inhibition, usual class: inhibitors. 12% of 420,000 active; further: potency means the concentration at half of the fitted maximal effect; nearly all actives have a fitted effect of over 55% in size
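Cell growth measured by CellTiter-Glo luminescence after a minimum 48 h, 37 C compound exposure with 20 nM CPT in Tdp1-knockout DT40 cells stably expressing hTDP1, seeded 400/well; qHTS titration format.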
12-LOX inh – inhibitors of human 12S-lipoxygenase ALOX12; P18054; purified 12hLO, xylenol orange hydroperoxide absorbance; Potency, µM (titrated, usually from 108 µM), inactives show at the highest dose activity change, negative = inhibition, hits mostly inhibitors; 1.1% of 580,000 active; further: potency means the concentration at half of the fitted maximal effect
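Purified human 12hLO (150 nM final) in 25 mM Hepes, 0.01% Triton X-100, pH 7.0 was preincubated 15 min at room temperature with compound. Then 40 uM arachidonic acid was added, 30 min. Hydroperoxide was read by Fe-XO absorbance ratio 573/405 nm.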
An asterisk follows results filed as active; ? = inconclusive; . = no result shown. The full list was thinned out, with hits kept by preference. Unless noted, the call rests on the fitted dose curve; in most records, active means well fitted curve in the direction sought with a large enough effect; inconclusive means small, poorly fitted or top-dose-only effect, or another doubt; inactive means no such curve, though single readings can be large; an effect the other way counts as inactive or inconclusive. Unless noted, on the % scale 0 is the no-effect control and ±100 the full control effect.

SMILES	TDP1 cell noCPT	HT1080 IDH1KD tx	IL1B secr inh	HT1080NT lethal	DT40 TDP1 CPT	12-LOX inh
Cc1ccc(C)c(S(=O)(=O)N2CCN(C(=O)[C@H](Cc3ccccc3)NC(=O)c3ccco3)CC2)c1	16.4µM*	9.5%	27.2	13.6%	23.1µM*	-5.4%
NCCNC(=O)c1c(O)c2cccc3c2n(c1=O)CCC3	?	-1.9%	-91.7*	-5.1%	-2.5%	8.1%
O=C(CCCCCN1C(=O)c2cccc3cccc(c23)C1=O)NO	.	.	.	.	.	3.55µM*
O=c1c2nnn(-c3ccccc3)c2ncn1C/C=C/c1ccccc1	25.9µM*	-2.4%	-3.7	-7.2%	-25.1%	20.2%
CC(C)c1ccc(S(=O)(=O)N2C[C@@H](F)C[C@H]2C(=O)N2CCc3ccccc3C2)cc1	.	.	.	.	.	-2.8%
CCc1ccc(CNC(=O)CCn2ccc3cc(S(=O)(=O)N4CCCC4)ccc32)cc1	?	-27.0%	-10.1	-28.4%	20.6µM*	-14.6%
CC(C)CCNC(=O)C1CCN(C(=O)c2cc3sccc3n2Cc2ccc(Cl)cc2)CC1	9.2µM*	.	.	.	18.4µM*	-0.8%
CC(C)CCNC(=O)c1sc2ccc(S(=O)(=O)N3CCCCC3)cc2c1N	20.6µM*	-0.9%	-52.2*	?	23.1µM*	-1.5%
CCCC12CCC(NC(C)=O)(CC1)CC2	.	.	.	.	.	-6.9%
CCn1cc(C(=O)NCCc2ccccc2)c(=O)c2cc(S(=O)(=O)N3CCOCC3)ccc21	-11.1%	.	.	.	-15.3%	-4.3%
CCc1nnc(NC(=O)C2CCN(c3ncnc4sc(C)c(C)c34)CC2)s1	-14.3%	6.5%	46.2	4.4%	-21.1%	282.1%
CCN(CC)c1ccc(N=Cc2c(C)[nH]c3ccccc23)cc1	9.2µM*	?	23.5	?	6.51µM*	?
Cc1ccccc1-n1ncc2c1CC(C)(C)CC2NC(=O)CCC(F)(F)F (configuration not stated)	?	15.6%	6.5	17.6%	-10.7%	2.5%
CCc1nc(SCc2ccc(C(=O)OC)o2)c2c(=O)n(C)c(=O)n(C)c2n1	9.2µM*	5.6%	22.1	-7.2%	14.6µM*	31.1%
Cc1ccc(-c2nc(C)sc2CC(=O)OCC(=O)Nc2cccc([N+](=O)[O-])c2)cc1	-27.8%	-18.4%	32.8	-8.3%	-22.1%	2.0%
CCN(CC)CCCNC(=O)c1cn(CC)c2ccc(S(=O)(=O)N3CCc4ccccc4C3)cc2c1=O	29.1µM*	0.6%	-18.5	-4.3%	?	?
O=c1c2c(-c3ccc(Br)cc3)csc2ncn1-c1ccccc1	.	.	.	.	.	-12.6%
Cc1nn(-c2ccccc2)c2c1C1(C(=O)N3c4c(cccc41)C(C)CC3(C)C)C(C#N)=C(N)O2 (configuration not stated)	?	?	-25.9	?	?	7.2%
C(=C\c1ccco1)/C1=NN(c2ccccc2)C(c2ccco2)C1 (configuration not stated)	23.1µM*	-23.6%	-6.9	-4.8%	?	.
N#Cc1ccc(CSc2nnc(Cc3cccs3)n2Cc2ccco2)cc1	?	-9.6%	-12.4	-15.3%	?	.
O=[N+]([O-])c1ccc2c(c1)-c1ccccc1C2O (configuration not stated)	13µM*	9.3%	?	19.5%	?	7.08µM*
Cc1ccccc1S(=O)(=O)N1CCCC(CCC(=O)NCCCn2cccn2)C1 (configuration not stated)	.	.	.	.	.	49.4%
COc1ccc(C2Sc3ccccc3NC3=C2C(=O)c2ccccc23)cc1OC (configuration not stated)	.	.	.	.	.	-0.6%
CCCOc1cccc(C(=O)NC(=S)Nc2ccccc2)c1	?	11.9%	-10.6	2.7%	?	15.8µM*
